# Reference: PubChem BioAssay (NCATS)
# Inconclusive results are not listed. Calls of active or inactive are those of the source. Calls come from the whole dose curve; as a rule, active = well fitted inhibition curve with a large enough effect; inconclusive = small, poorly fitted or top-dose-only effect; inactive = no such curve, though single readings can be large or run the other way.
# Assay: NS1 protein of Zika virus - qHTS assay to identify small molecule inhibitors in human HEK 293 cells (AID 1347053); note: nearly all actives have a fitted effect of over 55% in size;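 for activity change, negative = inhibition: plate controls were infected untreated cells for no effect and uninfected cells for full effect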
# Settings: HEK293 ZIKV MR766 infection, NS1 TR-FRET, 24 h; series mostly up to 46.1 µM; activity change, negative = inhibition: at the top concentration
# In short: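 HEK 293 cells, seeded 20 h at 37 C, were pretreated with compound 1 h, then infected with ZIKV MR766 (MOI = 0.5) for 24 h. NS1 was read by TR-FRET with two anti-NS1 antibodies, normalized to uninfected and infected wells.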
# Potency is the fitted concentration of half-maximal effect.
Compound,"activity change, negative = inhibition",Potency
c1cc(-c2sc(-c3ccncc3)c(-c3ccncc3)c2-c2ccncc2)ccn1,12.2% (inactive),
O=c1[nH]cnc2c1ncn2[C@H]1CC[C@@H](CO)O1,-25.4% (inactive),
CC[C@]1(O)C[C@@H]2CN(CCc3c([nH]c4ccccc34)[C@@](C(=O)OC)(c3cc4c(cc3OC)N(C)[C@H]3[C@@](O)(C(=O)OC)[C@H](OC(C)=O)[C@]5(CC)C=CCN6CC[C@]43[C@@H]65)C2)C1,,inactive
CC(C)C(=O)Nc1ncc(-c2cc(C(F)F)nn2-c2c(Cl)cccc2Cl)s1,,13.2 µM (active)
C[C@]12CC[C@@H]3c4ccc(O)cc4CC[C@H]3[C@H]1C[C@@H](O)[C@H]2O,2.31% (inactive),
Oc1ccc(C2=Cc3ccc(O)cc3OC2)cc1,,10.5 µM (active)
COc1ccc(-c2oc3c(CC=C(C)C)c(OC4O[C@H](CO)[C@@H](O)[C@H](O)[C@@H]4O)cc(O)c3c(=O)c2OC2O[C@@H](C)[C@H](O)[C@@H](O)[C@@H]2O)cc1 (stereo partly drawn),,18.7 µM (active)
CC(C(=O)O)c1ccc(-c2ccccc2)c(F)c1 (stereo not drawn),2.93% (inactive),
O=C(CCN1CCN(C(=O)OCc2cc(Cl)cc(Cl)c2)CC1)c1ccc2[nH]c(=O)oc2c1,-2.85% (inactive),
O=C(O)c1cc(O)c2c(c1)C(=O)c1cccc(O)c1C2=O,7.21% [at 92.8 µM] (inactive),
CC=CCC=CCCC(=O)[C@H]1O[C@@H]1C(N)=O,-6.9% (inactive),
OC[C@@H](O)[C@H](O)[C@H](O)[C@@H](O)CO,,inactive
CC(=O)Oc1cc2c(s1)CCN(C(C(=O)C1CC1)c1ccccc1F)C2 (stereo not drawn),3.59% (inactive),
O=C1NC(=O)C(=Cc2ccc(-c3ccc(F)cc3)o2)S1,10.5% (inactive),
COc1ccc(C2Sc3ccccc3N(CCN(C)C)C(=O)C2OC(C)=O)cc1 (stereo not drawn),2.19% (inactive),
Clc1cc(Cl)cc(CNc2ncncc2-c2ccc3c(c2)OCO3)c1,,18.7 µM (active)
CC(=O)OC1C(C)OC(Oc2c(-c3ccc(O)cc3)oc3cc(O)cc(O)c3c2=O)C(O)C1OC(C)=O (stereo not drawn),0.649% (inactive),
Cc1ccccc1C(C(=O)NC1CCCCC1)N(C(=O)Cn1ccnc1C)c1cccc(F)c1 (stereo not drawn),0.298% (inactive),
N#CC1(c2ccc(NC(=O)c3cccnc3NCc3ccncc3)cc2)CCCC1,1.85% (inactive),

Compound,"activity change, negative = inhibition",Potency
O=C(O)[C@H]1O[C@H](Oc2cc3oc(-c4ccccc4)cc(=O)c3c(O)c2O)[C@H](O)[C@@H](O)[C@H]1O,-7.74% (inactive),
O=C(NOCC(O)CO)c1cc(Br)c(F)c(F)c1Nc1ccc(I)cc1F (stereo not drawn),-8.07% (inactive),
CCc1ccc(OCc2ccccc2C(=O)Nc2ccc3nc(C)cc(N)c3c2)cc1,,2.96 µM (active)
COc1cc2nc(-c3ccc(N4CCN(C)CC4)cc3)nc(NCCN3CCOCC3)c2cc1OC,,0.332 µM (active)
O=C(CCc1ccc(O)cc1)c1c(O)cc(O)cc1O[C@@H]1O[C@H](CO)[C@H](O)[C@H](O)[C@H]1O,-1.03% (inactive),
CC(C)C[C@H](CC(=O)O)C(=O)N[C@@H](Cc1c[nH]c2ccccc12)C(=O)N[C@@H](C)c1ccccc1,-1.96% (inactive),
O=C(O)c1cc(-c2ccccc2)nc2ccccc12,,inactive
Cc1nnc(C(C)C)n1C1C[C@H]2CC[C@@H](C1)N2CC[C@H](NC(=O)C1CCC(F)(F)CC1)c1ccccc1 (stereo partly drawn),-0.799% (inactive),
O=C(OCC#CCSc1nnc(-c2cccc3ccccc23)o1)c1cc2ccccc2s1,2.36% (inactive),
O=C(O)C(O)Cc1ccc(O)c(O)c1 (stereo not drawn),0.286% (inactive),
CC#CCn1c(N2CCC[C@@H](N)C2)nc2c1c(=O)n(Cc1nc(C)c3ccccc3n1)c(=O)n2C,4.74% (inactive),
O=C1NC(=O)C(=Cc2ccc3nccnc3c2)S1,17.9% [at 20.1 µM] (inactive),
CC(C)C(C)C=CC(C)C1CCC2C3=CC=C4CC(O)CCC4(C)C3CCC21C (stereo not drawn),6.58% (inactive),
Cc1ccn(-c2ccc(-c3ncco3)cc2)c(=O)c1-c1ccc2nc(N)ncc2c1,-17.3% (inactive),
NC1=N[C@@]2(c3cc(NC(=O)c4ccc(F)cn4)ccc3F)COC[C@@H]2CS1,0.726% (inactive),
CC(C)(Cc1ccc2ccccc2c1)NC[C@@H](O)COc1cccc(Cl)c1C#N,3.84% (inactive),
C[C@@H]1CCN(C(=O)CC#N)C[C@H]1N(C)c1ncnc2[nH]ccc12,0.217% (inactive),
CCC(=O)O[C@]1(C(=O)CO)CC[C@H]2[C@@H]3CCC4=CC(=O)CC[C@]4(C)[C@@H]3CC[C@@]21C,2.43% (inactive),
Cc1[nH]c(C=C2C(=O)Nc3ccc(S(=O)(=O)Cc4c(Cl)cccc4Cl)cc32)c(C)c1C(=O)N1CCC[C@H]1CN1CCCC1,5.37% (inactive),
